UBC9 SUMO inh – inhibitors of in vitro SUMOylation cascade, primary screen, biochemical, HTRF, uHTS; SUMO-conjugating enzyme UBC9 (Homo sapiens), P63279; HTRF SUMOylation assay, SAE1/SAE2 + UBC9; inhibition, % at 35 µM; hit rate 0.36% among 290,000; in the data active = inhibition above about 50%, passing the limit was not always enough
Target sequence (P63279 whole entry, looked up): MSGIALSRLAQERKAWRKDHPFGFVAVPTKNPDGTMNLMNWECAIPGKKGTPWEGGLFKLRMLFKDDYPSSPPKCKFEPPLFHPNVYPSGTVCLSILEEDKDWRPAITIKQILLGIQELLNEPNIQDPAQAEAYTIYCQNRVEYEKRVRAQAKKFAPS
NTR1 agonist – agonists of human NTR1, primary screen, imaging, U2OS cells, beta-arrestin-GFP, high content; Neurotensin receptor type 1 (Homo sapiens), P30989; NTR1-U2OS beta-arrestin-GFP spot imaging, agonist mode; activation, % at 20 µM; hit rate 0.17% among 330,000; AID 493036, 2011;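 active = activation at or above 40% of the spot to cytoplasm intensity ratio, with at least 20 cells analyzed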;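 also: 0% = DMSO without peptide and 100% = 100 nM NTR1 peptide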
Cardio protect – cardioprotection against H2O2-induced cell death, primary screen, uHTS, H9c2 cells, ATPLite luminescence; hit rate 0.63% among 360,000; protection from H2O2 cell death, % at 20 µM; AID 588492, 2011; H9c2 cardiomyocytes, H2O2 injury protection, 2 h;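 active = compounds giving at least 50% protection of heart cells from peroxide-induced death in the single-dose screen, raw or plate-pattern-corrected value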;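 also: 0% = DMSO wells with peroxide and 100% = DMSO wells without peroxide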
ALR inh – inhibitors of human ALR sulfhydryl oxidase, primary screen, biochemical, H2O2 detection, HRP-luminol luminescence, single point. AID 485317, 2010. inhibition, % (concentration not given with the values). FAD-linked sulfhydryl oxidase ALR (Homo sapiens), P55789. hit rate 3.8% among 290,000. purified ALR, DTT oxidation;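 active = mean replicate inhibition above about 79%, with every replicate also reaching it, limit read from the data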
Target sequence (P55789 whole entry, looked up): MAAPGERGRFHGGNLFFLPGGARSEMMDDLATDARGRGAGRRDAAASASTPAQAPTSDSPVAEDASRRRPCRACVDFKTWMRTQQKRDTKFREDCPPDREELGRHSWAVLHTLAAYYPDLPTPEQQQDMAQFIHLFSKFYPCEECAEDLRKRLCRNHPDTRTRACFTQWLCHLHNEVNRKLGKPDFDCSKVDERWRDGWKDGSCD
An asterisk follows results filed as active. Compounds with a hit are over-represented: about 3.9% of the library has one in this group of screens.

Results for COc1ccc(N2CCN(C(=O)c3ccc(SC)cc3OC)CC2)cc1 ?
UBC9 SUMO inh: 14; NTR1 agonist: 0; Cardio protect: 6; ALR inh: 85*

How did COc1ccccc1-n1c(SCC(=O)Nc2ccc(C)cc2)nc(O)cc1=O do in these assays?
UBC9 SUMO inh: 4; NTR1 agonist: 1; Cardio protect: 12; ALR inh: 98*

What do the screens show for `Cc1ccc(-c2nc(CS(=O)CC(=O)NCCN3CCCC3)c(C)o2)cc1` (configuration not stated)?
UBC9 SUMO inh: 15; NTR1 agonist: 1; Cardio protect: -2; ALR inh: 99*

How did O=C(O)c1ccc(-c2nc(-c3cccc(C(F)(F)F)c3)cs2)cc1 do in these assays?
UBC9 SUMO inh: -4; Cardio protect: 0

Results for COCCn1c(SCC(=O)Nc2ccc3c(c2)OCCO3)nnc1-c1c[nH]c2ccccc12 ?
UBC9 SUMO inh: 12; NTR1 agonist: 1; Cardio protect: 4

What do the screens show for `CCc1ccccc1NNC(=O)c1cc(C)on1`?
UBC9 SUMO inh: 1; NTR1 agonist: -1; Cardio protect: 4; ALR inh: -9

What do the screens show for `COc1ccc2oc(C(=O)NC3CCCCC3)c(C)c2c1`?
UBC9 SUMO inh: 6; NTR1 agonist: 1; Cardio protect: -2; ALR inh: 4

What do the screens show for `CC(C(=O)NC(=O)NC1CCCCC1)N1CCN(c2ccc(O)cc2)CC1` (configuration not stated)?
NTR1 agonist: -1; Cardio protect: -6; ALR inh: 99*

Results for Cc1ccc(NC(=O)CSCC(=O)Nc2ccccc2N2CCCC2)cc1 ?
NTR1 agonist: 0; Cardio protect: -4; ALR inh: 99*

How did Cc1ccc2nc(-c3cccnc3)c(Nc3ccccc3C)n2c1 do in these assays?
UBC9 SUMO inh: -2; NTR1 agonist: 2; Cardio protect: 6; ALR inh: 82*

How did O=C(NC1=NCCS1)c1sc2cc(F)ccc2c1Cl do in these assays?
UBC9 SUMO inh: 0; NTR1 agonist: 0; Cardio protect: -1; ALR inh: 99*

What do the screens show for `CCN(C[C@H]1N[C@@](Cc2ccccc2)(C(=O)OC)[C@H]2C(=O)N(C)C(=O)[C@@H]12)S(=O)(=O)c1ccc(OC)cc1`?
NTR1 agonist: -3; Cardio protect: 60*; ALR inh: 2

How did COc1ccccc1C(=O)NNC(=O)c1csc(N2CCOCC2)n1 do in these assays?
NTR1 agonist: 2; Cardio protect: 1; ALR inh: 20

Results for COCCn1cnc2c(c1=O)c1nc3ccccc3nc1n2/N=C/c1ccc(OC)c(OC)c1 ?
UBC9 SUMO inh: 17; NTR1 agonist: 9; Cardio protect: 51*; ALR inh: 0

Results for C=CCSc1nc2sc3c(c2c(=O)[nH]1)CCC3 ?
UBC9 SUMO inh: 10; NTR1 agonist: 3; Cardio protect: 18; ALR inh: 19

How did COC(=O)[C@H](C)NC(=O)NC1CCCc2ccccc21 (some centres not stated) do in these assays?
UBC9 SUMO inh: 13; NTR1 agonist: -1; Cardio protect: 2; ALR inh: -2

How did Cc1oc(-c2ccccc2F)nc1CS(=O)CC(=O)NCc1ccccn1 (configuration not stated) do in these assays?
UBC9 SUMO inh: 11; NTR1 agonist: 1; Cardio protect: 4; ALR inh: 99*

How did C=CCn1c(NCc2cc(C)ccc2O)nc2ccccc21 do in these assays?
UBC9 SUMO inh: 12; NTR1 agonist: 0; Cardio protect: -8; ALR inh: 98*

Results for O=c1c(O)c(-c2ccccc2)oc2cc(O)cc(O)c12 ?
NTR1 agonist: 2; Cardio protect: 5

How did N#Cc1ccc(CSC2=NCCN2)cc1 do in these assays?
UBC9 SUMO inh: 3; NTR1 agonist: 0; Cardio protect: -4; ALR inh: 99*

How did COc1ccccc1NC(=O)c1cc2c(CO)cnc(C)c2oc1=Nc1cc(OC)c(OC)c(OC)c1 do in these assays?
UBC9 SUMO inh: -17; NTR1 agonist: -1; Cardio protect: 7; ALR inh: 3

How did Cc1ccn2cc(-c3cccc(NC(=O)CCC(=O)O)c3)nc2c1 do in these assays?
UBC9 SUMO inh: 2; NTR1 agonist: 0; Cardio protect: -19; ALR inh: 98*

What do the screens show for `O=C(O)c1cccc(N/N=C/c2cccc3ccccc23)c1`?
UBC9 SUMO inh: 17; NTR1 agonist: 1; Cardio protect: -2; ALR inh: 99*

Results for CC(C)Cc1nc2ccc(N)cc2[nH]1 ?
UBC9 SUMO inh: 25; NTR1 agonist: 0; Cardio protect: -1; ALR inh: 100*

Results for Oc1cc(OCc2ccccc2)ccc1-c1[nH]ncc1-c1ccccc1 ?
UBC9 SUMO inh: -1; NTR1 agonist: 36; Cardio protect: -18

Results for CCN(CC)CCn1c2c(c(SCC(=O)Nc3cc(C)cc(C)c3)nc1=O)CCC2 ?
NTR1 agonist: 0; Cardio protect: -1; ALR inh: 3

Results for O=C(CCc1nc2ccccc2c(=O)[nH]1)NCc1ccccn1 ?
UBC9 SUMO inh: 9; NTR1 agonist: 0; Cardio protect: 44; ALR inh: 1

Results for O=C(NC(=S)Nc1ccccc1O)c1cccnc1 ?
UBC9 SUMO inh: -6; NTR1 agonist: 0; Cardio protect: -3; ALR inh: 28

How did CCO[C@H]1OC(C(=O)N2CCN(Cc3ccccc3)CC2)=C[C@@H](c2coc3ccccc3c2=O)[C@@H]1CCCO do in these assays?
UBC9 SUMO inh: 13; NTR1 agonist: 0; Cardio protect: 5; ALR inh: -13

Results for Nc1ccc2nc(NC(=O)C3CCCCC3)sc2c1 ?
UBC9 SUMO inh: 2; NTR1 agonist: -1; Cardio protect: -10; ALR inh: 99*

How did CC(C)CCn1nc(C(=O)OC(C)C(=O)NC(N)=O)c2ccccc2c1=O (configuration not stated) do in these assays?
UBC9 SUMO inh: 13; NTR1 agonist: -3; Cardio protect: 7; ALR inh: -9

How did COCCn1nnnc1C(c1ccccc1OC)N1CCN(c2ccccc2F)CC1 (configuration not stated) do in these assays?
UBC9 SUMO inh: -10; NTR1 agonist: -1; Cardio protect: -5; ALR inh: 4

How did COC(=O)C1=C(NC(=O)c2cccs2)CCS1 do in these assays?
UBC9 SUMO inh: 18

What do the screens show for `O=C(O)CCc1nnc(SCC(=O)Nc2ccc(Cl)c(C(F)(F)F)c2)[nH]c1=O`?
UBC9 SUMO inh: -2; NTR1 agonist: -1; Cardio protect: -5; ALR inh: 47
